Compounds without any hit were thinned out: in the full panel of roughly 83,000, 20% have a hit.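 For each line, cells grew in 96-well plates with the test compound present at a single concentration for 48 hours.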 Values without a mark were called inactive. Activity calls are given as the source filed them. Rule for the calls: active = growth percent below 10; inactive = the rest.
Tested on: IGROV1 ovarian
Test: NCI-60 one-dose screen, 48 h (100 = growth as untreated, 0 = no growth, -100 = all killed)
Details: 10 µM unless noted

Compound | growth
COC1=C(OC)C(=O)C(CCCCCCCCCC[P+](c2ccccc2)(c2ccccc2)c2ccccc2)=C(C)C1=O | -31.6% (active)
O=C(CN1CCN(c2cc3c(cc2F)c(=O)c(C(=O)N/N=C/c2ccccc2O)cn3C2CC2)CC1)N/N=C\c1ccccc1O | 21.5%
COc1ccc(-c2ccc(-c3ccc(C(=N)N)cn3)s2)cc1OC | 101%

Tested on: OVCAR-3 ovarian
Test: as above
Details: 10 µM unless noted

Compound | growth
O=c1ccn(-c2ncnc3nc[nH]c23)cc1 | 88.3%
CCN(CC)c1ccc(CNc2ccnc3ccccc23)cc1 | 52.5%
COc1ccc(CN2CCc3c(Sc4ccccc4)nc(N)nc3C2=O)c(OC)c1 | 57.1%
COc1ccc(/C=C\c2cc(OC)c(OC)c(OC)c2)cc1OC(=O)c1cccc(Cn2cc(CCOC(=O)c3cccc(Cn4nnc5c4C(=O)c4ccccc4C5=O)c3)nn2)c1 | -10.1% (active)
CCCCN(CCCC)C(=O)CC | 113%
O=C1/C(=C/c2ccccc2)CN(C(=O)CCN2CCC(=NO)CC2)C/C1=C\c1ccccc1 | -27% (active)
COc1ccc(Nc2nc(N)nc3c2CCN(Cc2ccc(OC)cc2OC)C3=O)cc1 | 88%
Cn1ccc(=O)c(S(N)(=O)=O)c1 | 112%
Cc1cc(N/N=C/c2nc(-c3ccccc3)oc2C)c2cc(Br)ccc2n1 | 109%
Cc1nn(-c2ccc([N+](=O)[O-])cc2)c2ncnc(NCCc3ccccc3)c12 | 112%
CCN(CC)CCC(CNc1ccnc2cc(Cl)ccc12)c1ccc(Cl)cc1 (stereo not given) | 25%
OC(c1cc2cc(Br)ccc2c2cc(Br)ccc12)C1CCCCN1 (stereo not given) | -91.9% (active)
COC(=O)c1cc2cc(-c3ccc(OC)cc3)cnc2[nH]1 | -55.7% (active)
Cc1ccc(S(=O)(=O)n2cc(C(=O)C(=O)N3CCOCC3)c3ccccc32)cc1 | 91.4%
COc1ccc(-c2nc(/C=N/Nc3cc(C)nc4ccc(Cl)cc34)c(C)o2)cc1 | -96.9% (active)
O=C1c2ccccc2-c2ccccc2C1(Cl)Cl | -87.2% (active)

Compound | growth
COc1ccc(-c2cn(-c3cccc(C(=O)/C=C/c4cc(OC)c(OC)c(OC)c4)c3)c(=O)[nH]2)cc1OC | 98.2%
CCCCCCCCCCCCNC(=O)[C@H]1CSC(c2ccsc2)N1 (stereo not given in full) | -86.8% (active)
COc1cc(C2NN=C3c4ccccc4CCC32)cc(OC)c1OC (stereo not given) | 71.2%
CN1CCN(Cc2ccc(NC(=O)c3cncc(C#Cc4cnc(N)c5ccncc45)c3)cc2C(F)(F)F)CC1 | 35.2%
N=C(N)c1ccc(-c2ccc(-c3ccc4ccccc4c3)s2)cc1 | 102%
COc1cc(/C=C/C(=O)c2cccc(-n3cc(-c4cc(OC)c(OC)c(OC)c4)[nH]c3=O)c2)cc(OC)c1OC | -39% (active)
N=C(N)c1ccc(-c2ccc(-c3ccc(-c4cccs4)s3)s2)cc1 | 94.7%
COc1ccc(-c2ccc(-c3ccc(C(=N)N)s3)s2)cc1Cl | -90.6% (active)
O=c1[nH]c2ccc(Br)cc2c2c1C(c1ccc(Cl)cc1)c1c(ncn3nc(-c4ccco4)nc13)O2 (stereo not given) | 81.7%
N=C(N)c1ccc(-c2cc(Cl)cc(Cl)c2)cn1 | 97.4%
Cc1cc(N/N=C/c2nc(-c3ccccc3)oc2C)c2cc(Cl)ccc2n1 | -92.5% (active)
Oc1ccc2cc(Br)ccc2c1-c1c(O)ccc2cc(Br)ccc12 | 65.5%
CCC(=O)Oc1ccc(/C(=C(/C)Cc2cccc(OC)c2)c2ccc(OCCN(C)C)cc2)cc1 | 92%
COC1=C(OC)C(=O)C(CCCCCCCCCC[P+](c2ccccc2)(c2ccccc2)c2ccccc2)=C(C)C1=O | -34.2% (active)
O=C(CN1CCN(c2cc3c(cc2F)c(=O)c(C(=O)N/N=C/c2ccccc2O)cn3C2CC2)CC1)N/N=C\c1ccccc1O | 30.7%
COc1ccc(-c2ccc(-c3ccc(C(=N)N)cn3)s2)cc1OC | 109%
